63 sequences from paper PMC7819943, “Rice protein-binding microarrays: a tool to detect cis-acting elements near promoter regions in rice” can be followed below.

Over roughly 35,000 sequences, “fluorescence intensity (a.u.)” has its median near 10,000; the highest 2% begin near 52,000. The entries come from a sample that favours the highest values as a whole.

The target of the test is T1, OsWOX13 (Oryza sativa, UniProt Q5QMM3 1-267).
T1 sequence: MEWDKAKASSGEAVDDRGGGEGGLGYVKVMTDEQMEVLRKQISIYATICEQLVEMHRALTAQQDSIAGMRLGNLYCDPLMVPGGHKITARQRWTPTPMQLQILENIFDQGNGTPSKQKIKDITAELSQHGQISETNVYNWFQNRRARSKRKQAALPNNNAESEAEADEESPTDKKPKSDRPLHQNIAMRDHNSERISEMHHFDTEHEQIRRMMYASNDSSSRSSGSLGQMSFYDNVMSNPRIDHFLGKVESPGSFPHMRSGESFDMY
Put plainly: protein-binding microarray (RPBM); PBS, 2% BSA, 51.3 ng/ul salmon testes DNA, 50 uM zinc acetate, 200 nM TF, 25 C, 1 h; high values mean tight binding. The conditions noted are these: protein: recombinant; tags: N-terminal polyhistidine and DsRed monomer fusion (pET32a); label: CyDye5-dUTP incorporated in the synthesized complementary strand; 3' TTTTT single-stranded linker to array surface; dsDNA, one strand shown. Put shortly:
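Transcription factors were each fused at the N-terminus to a polyhistidine tag plus DsRed and expressed in E. coli BL21-CodonPlus before Ni–NTA purification. Binding to a double-stranded custom Agilent array was carried out with 200 nM protein at 25 °C for 1 h in PBS, 2% BSA, salmon testes DNA and 50 µM zinc acetate. The binding signal is per-feature fluorescence intensity, in arbitrary units, on an Axon 4000B scanner.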
As to “TCCATAATTAGCGGCTGATTACTGTAGCATCACTGTAGCACGGAGTCACCTAGTGCAG”, the binding signal is 31200 fluorescence intensity (a.u.). The same measure for “ATCTCCAAAATTTTAAATTTTAATTAAAACCTAACTTACACGGAGTCACCTAGTGCAG”: 6930 fluorescence intensity (a.u.); for “AAGGATTAGATATGATTCAATCTTTTGGTTCAAAGTTCTTCGGAGTCACCTAGTGCAG”: 6590 fluorescence intensity (a.u.); for “ATGTTCCTGATTACCCGGTTAGTAAAATTTGAATCGTACTCGGAGTCACCTAGTGCAG”: 10600 fluorescence intensity (a.u.). The value for “CCTTCATTCATTTCCTAATCCCAATCCCACCCTCCATTTCCGGAGTCACCTAGTGCAG” was 3570 fluorescence intensity (a.u.). The same measure for “TGGTCAGATAGCTAGATTGATATCCCTCTCTCTCTCTCACCGGAGTCACCTAGTGCAG”: 13900 fluorescence intensity (a.u.); for “ATCTGATTGATACAGTACTTATTCACTGGAGTAGTATTTCCGGAGTCACCTAGTGCAG”: 40800 fluorescence intensity (a.u.). Turning to “TATTAATTTAATAAAATTAATTTGGTAATGTAAATATTATCGGAGTCACCTAGTGCAG”, the binding signal was 15600 fluorescence intensity (a.u.). The same measure for “ATTTGAAATTTAAATTTTAGCTTTTGCTTTAGTTTATTTGCGGAGTCACCTAGTGCAG”: 8720 fluorescence intensity (a.u.). The value for “AATAATTGAATATATTTTCATAATAAATGTGTGTTGAGTTCGGAGTCACCTAGTGCAG” was 38400 fluorescence intensity (a.u.); that for “ACAAACACGTAATAACATTAATTTCAATCTACACATCATACGGAGTCACCTAGTGCAG” was 9270 fluorescence intensity (a.u.); that for “CATGATTGAAACATTACTTGATGGCTTCTGGTCCTACCCACGGAGTCACCTAGTGCAG” was 53900 fluorescence intensity (a.u.). The same measure for “TTAAATTGGATCTGATTGATTTGTTTAAGGAAACCACCGGCGGAGTCACCTAGTGCAG”: 54600 fluorescence intensity (a.u.).

“ATGTGGCCGATAATTGCTTTGCATGCTGATGGATGTGGCTCGGAGTCACCTAGTGCAG”: the binding signal is 4180 fluorescence intensity (a.u.). Take “TCCATTTATCCCGATAATTTGTACTACATTTGTATAGGCCCGGAGTCACCTAGTGCAG”: the binding signal is 5670 fluorescence intensity (a.u.).

“ATATAATTACAATACAATCGTAGTGTAATTACACTGTAACCGGAGTCACCTAGTGCAG”: the binding signal was 14800 fluorescence intensity (a.u.). The value for “TGGTAATTTTATGATTAAATTGACACTAACAAACTTATAGCGGAGTCACCTAGTGCAG” was 57200 fluorescence intensity (a.u.); that for “TGGAATTTTGAGTGTGTGATTGCGTTATTACGTTGCAAGTCGGAGTCACCTAGTGCAG” was 3550 fluorescence intensity (a.u.). In the case of “CTGATTAATTGCCAGTAATTTGATTTCAACCTTACGTGTACGGAGTCACCTAGTGCAG”, the binding signal was 53000 fluorescence intensity (a.u.). The same measure for “CCAAGATGAATTGGAACTTTGCACACCAACCAAATAGGGGCGGAGTCACCTAGTGCAG”: 3580 fluorescence intensity (a.u.); for “GCTAATAGATTGCTATTGTATCTGCTCTTATGCATGATCGCGGAGTCACCTAGTGCAG”: 61200 fluorescence intensity (a.u.). The value for “ACAGATTAATTAGGCTTAATATATTCATATCGCAGTTTACCGGAGTCACCTAGTGCAG” was 50500 fluorescence intensity (a.u.); that for “GTAGTGAATGGCTGCCTAATTTTGTGCATTAACCATGGTGCGGAGTCACCTAGTGCAG” was 5100 fluorescence intensity (a.u.); that for “TTGGCCTTCAATCATTGACACTTGGACAGAACAAATCAATCGGAGTCACCTAGTGCAG” was 26000 fluorescence intensity (a.u.). Regarding “TTCGTAAATTTGATCGAATTTGGCTTTTAGACGCTGGACACGGAGTCACCTAGTGCAG”, the binding signal is 19200 fluorescence intensity (a.u.). “GTAGTTAACCATTTAACCTGATGATGTGAGGACGAAAGAACGGAGTCACCTAGTGCAG”: the binding signal was 4950 fluorescence intensity (a.u.). The value for “TCGCTAATAAATCATATGATGTCATGGGCCCGAGACATCTCGGAGTCACCTAGTGCAG” was 3380 fluorescence intensity (a.u.). In the case of “AACACCATACCAAAATCCAAATATACTTATATTTTACTTACGGAGTCACCTAGTGCAG”, the binding signal was 65000 fluorescence intensity (a.u.). The same measure for “TGTTAGATTTAATGTAATTGATTTGATATTTTAGATATTGCGGAGTCACCTAGTGCAG”: 49700 fluorescence intensity (a.u.); for “ATTGAGTCAATCCACACTTTATTAGCACATTGGCCCACACCGGAGTCACCTAGTGCAG”: 3510 fluorescence intensity (a.u.). The same measure for “TGTTAGATGATAAAACATGATTAATATTTTATGTGTGACTCGGAGTCACCTAGTGCAG”: 4360 fluorescence intensity (a.u.). The same measure for “CCATGATGATGAGTCATTTTAACAGTCTGCAAGTACTAAACGGAGTCACCTAGTGCAG”: 8500 fluorescence intensity (a.u.). As for “GTGCTCTTTAATTATCACTTTGTGCGCACTTTTCTTTGATCGGAGTCACCTAGTGCAG”, the binding signal is 6410 fluorescence intensity (a.u.).

Turning to “AAACAAACTAACATGGATTGATTTTCTATAGGATGGAGGGCGGAGTCACCTAGTGCAG”, the binding signal was 25200 fluorescence intensity (a.u.).

Take “AATCATTTTCAGTTACAAATTAAATGGTGTTTCAATAGCTCGGAGTCACCTAGTGCAG”: the binding signal is 6090 fluorescence intensity (a.u.). On to “TAGATTAATTTGTCATCAAAACACCCTCATATAATTAATTCGGAGTCACCTAGTGCAG”, for which the binding signal was 19200 fluorescence intensity (a.u.). The same measure for “CAGGTAATGGATTGATTGCAGGGTTGGGATTTGACCAGGTCGGAGTCACCTAGTGCAG”: 51800 fluorescence intensity (a.u.); for “ACAATTGAAGATAAATGACAAACCAATAAACCATTTGTTTCGGAGTCACCTAGTGCAG”: 5080 fluorescence intensity (a.u.); for “TTAATTCTATCTAGTAGTAGAGTTAGTTATTTATATATTACGGAGTCACCTAGTGCAG”: 5310 fluorescence intensity (a.u.).

As for “ATCTTAATTTACCTTTCACTGCATCTAATATGTCACTTTGCGGAGTCACCTAGTGCAG”, the binding signal was 20700 fluorescence intensity (a.u.). The same measure for “TGATTTCATGATTGATAGCTACATATCTTAGTTTCACACCCGGAGTCACCTAGTGCAG”: 40200 fluorescence intensity (a.u.); for “AGAATATGATTTTAAAATTAATTTTAGGGGAGGGTTTTACCGGAGTCACCTAGTGCAG”: 26000 fluorescence intensity (a.u.); for “AAGTCTAATTAATCCATCATTAGCAAATGTTTATTGTAGCCGGAGTCACCTAGTGCAG”: 26700 fluorescence intensity (a.u.). The same measure for “CAATCATTGATTGTTACTTTGTTAGTAATTGGTTAGTATACGGAGTCACCTAGTGCAG”: 30100 fluorescence intensity (a.u.). The value for “CACTATCTGATCCTAATTACACACTGATGCAGGGGTAAATCGGAGTCACCTAGTGCAG” was 3790 fluorescence intensity (a.u.); that for “ACTATTCTATTATGATGATTAGGCTGTTATTGGTTGAAGTCGGAGTCACCTAGTGCAG” was 7170 fluorescence intensity (a.u.).

Take “TACTAATTTTGAATTTAGAGCTATTAACCAATAAATTGTTCGGAGTCACCTAGTGCAG”: the binding signal was 12200 fluorescence intensity (a.u.). The same measure for “GCTAATACTTAATTAATCACGCGCTAATAGACCGCTCCGTCGGAGTCACCTAGTGCAG”: 24500 fluorescence intensity (a.u.). The same measure for “GTTGCTAAATTTTAGTTATTACTGTGCAGTTGCCAAATTTCGGAGTCACCTAGTGCAG”: 4010 fluorescence intensity (a.u.).

“AATTAAATTTTAACTATTAATATTATATTTTATAAATATTCGGAGTCACCTAGTGCAG”: the binding signal is 6480 fluorescence intensity (a.u.). The value for “GTTTATAATAATTAAAACTTAATTAATCACATGTTATTACCGGAGTCACCTAGTGCAG” was 22900 fluorescence intensity (a.u.). The same measure for “GCAGATTAGTTGTGGCAAACATTCTCTTGTGTGCAGCACTCGGAGTCACCTAGTGCAG”: 3650 fluorescence intensity (a.u.); for “ATCTAATCTTGAATTAAACTCACTATCAATTCCCACCATCCGGAGTCACCTAGTGCAG”: 4380 fluorescence intensity (a.u.). The value for “TTTAATTTTATGTTTTGATTTTAATCTATATCTCTTCTCTCGGAGTCACCTAGTGCAG” was 22600 fluorescence intensity (a.u.); that for “GACTTGATTTACAGATTTATTGACAGAGTTTTGCTAAGCTCGGAGTCACCTAGTGCAG” was 56600 fluorescence intensity (a.u.).

As for “CTAAATTGAATCTATCCACTTTGCCTCCTAAACTCACCCCCGGAGTCACCTAGTGCAG”, the binding signal was 54600 fluorescence intensity (a.u.). The value for “TAGTAATTGATTGCTGCCAAGATTACATTACTGCCCAATACGGAGTCACCTAGTGCAG” was 65500 fluorescence intensity (a.u.); that for “TATGAATGCATTATGATTACTATTTGCTAATCATAAGTGGCGGAGTCACCTAGTGCAG” was 11000 fluorescence intensity (a.u.); that for “AGCCTAATTAATACATAATTAGCACATGTTTACTGTAGCACGGAGTCACCTAGTGCAG” was 55100 fluorescence intensity (a.u.). The value for “TTAGATTATTGAGTCAGATTACTATAAGCTAGATTATTATCGGAGTCACCTAGTGCAG” was 12500 fluorescence intensity (a.u.); that for “GCAAATTGATAATTGAAACAGAATTCAGTCGTTTGTACAGCGGAGTCACCTAGTGCAG” was 62700 fluorescence intensity (a.u.); that for “TTTAGATAATTAATATTTAAATAATTATACTCTCGTTTTGCGGAGTCACCTAGTGCAG” was 29600 fluorescence intensity (a.u.). The value for “TGTGGCTAAATTTATCAATTGAATGGGCTAGAGGCACGCTCGGAGTCACCTAGTGCAG” was 17400 fluorescence intensity (a.u.).
